# From PubChem BioAssay (NCATS)
# Results filed as inconclusive are left out. Where a call stands in place of a potency, no number is given. Activity calls are given as the source filed them. Calls come from the whole dose curve; as a rule, active = well fitted curve in the direction sought with a large enough effect; inconclusive = small, poorly fitted or top-dose-only effect, or another doubt; inactive = no such curve, though single readings can be large; an effect the other way counts as inactive or inconclusive.
# Test: qHTS of pediatric cancer cell lines to identify multiple opportunities for drug repurposing: Confirmatory screen for Saos-2 cells (AID 1347127); note: nearly all actives have a fitted effect of over 60% in size
# Conditions: Saos-2 osteosarcoma cell viability; series mostly up to 45.9 µM
# Summary of the method: (§1)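 Cells (500-1,000/well) rested 5 h, then received compounds for 48 h; metabolically active cells were measured by CellTiter-Glo luminescence. Final concentrations spanned up to 46 µM (MIPE, 11-point) or 0.59 nM-46 µM (NPC, 8-point) in primary screens, 11-point in follow-ups.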
# Potency is the fitted concentration of half-maximal effect.
row,Structure (SMILES),Potency
1,COc1ccc(C(=O)N2CCCC2=O)cc1,inactive
2,CCc1ccc(C2CCNCC2)cc1,inactive
3,C[C@@H]1O[C@@H](O[C@@H]2C=C3CC[C@@H]4[C@H](CC[C@]5(C)[C@@H](c6ccc(=O)oc6)CC[C@]45O)[C@@]3(C)CC2)[C@H](O)[C@H](O)[C@H]1O,0.185 µM (active)
4,CN(C)C(=S)SSC(=S)N(C)C,10.4 µM (active)
5,CN1[C@@H]2CC[C@H]1CC(OC(=O)c1cc(Cl)cc(Cl)c1)C2 (stereo not given in full),inactive
6,ClC1=C(Cl)C2(Cl)C(CBr)CC1(Cl)C2(Cl)Cl (stereo not given),inactive
7,COc1ccc2c(C(=O)c3ccc(Cl)cc3)c(C)n(CC(=O)O)c2c1,inactive
8,CCCCCCCCC(=O)NCc1ccc(O)c(OC)c1,inactive
9,Cc1ccc([N+](=O)[O-])[c]2c1[O][Hg]2,1.04 µM (active)
10,CCCCCCCCCCCC[N+](C)(C)CCOc1ccccc1,14.7 µM (active)
11,CC[n+]1c(-c2ccccc2)c2cc(N)ccc2c2ccc(N)cc21,16.5 µM (active)

# Test: qHTS of pediatric cancer cell lines to identify multiple opportunities for drug repurposing: Confirmatory screen for OHS-50 cells (AID 1347128);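 note: compound exposure lasted 48 h at 37 degrees C; nearly all actives have a fitted effect of over 55% in size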
# Conditions: OHS-50 osteosarcoma cells viability; series mostly up to 45.9 µM
# Summary of the method: as §1
row,Structure (SMILES),Potency
1,CC1Sc2c(C(=O)O)c(=O)c3cc(F)c(N4CCNCC4)cc3n21 (stereo not given),inactive
2,CCc1ccc(C2CCNCC2)cc1,inactive
3,C[C@@H]1C[C@@H]([C@H](O)CC2CC(=O)NC(=O)C2)C(=O)[C@@H](C)C1,0.928 µM (active)
4,CN1[C@@H]2CC[C@H]1CC(OC(=O)c1cc(Cl)cc(Cl)c1)C2 (stereo not given in full),inactive
5,ClC1=C(Cl)C2(Cl)C(CBr)CC1(Cl)C2(Cl)Cl (stereo not given),inactive
6,COc1ccc2c(C(=O)c3ccc(Cl)cc3)c(C)n(CC(=O)O)c2c1,inactive
7,CCCCCCCCC(=O)NCc1ccc(O)c(OC)c1,inactive
8,Cc1ccc([N+](=O)[O-])[c]2c1[O][Hg]2,2.61 µM (active)
9,CCCCCCCCCCCC[N+](C)(C)CCOc1ccccc1,20.8 µM (active)
10,CC[n+]1c(-c2ccccc2)c2cc(N)ccc2c2ccc(N)cc21,1.17 µM (active)
11,COC(=O)C1=CCCN(C)C1,inactive

# Test: qHTS of pediatric cancer cell lines to identify multiple opportunities for drug repurposing: Confirmatory screen for SK-N-SH cells (AID 1347129);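 note: cells exposed to compound for 48 h before viability read; nearly all actives have a fitted effect of over 60% in size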
# Conditions: SK-N-SH neuroblastoma cell viability; series mostly up to 46.1 µM
# Summary of the method: as §1
row,Structure (SMILES),Potency
1,O=C(O)Cc1ccccc1,inactive
2,CC1Sc2c(C(=O)O)c(=O)c3cc(F)c(N4CCNCC4)cc3n21 (stereo not given),inactive
3,COc1ccc(C(=O)N2CCCC2=O)cc1,inactive
4,CCc1ccc(C2CCNCC2)cc1,inactive
5,C[C@@H]1O[C@@H](O[C@@H]2C=C3CC[C@@H]4[C@H](CC[C@]5(C)[C@@H](c6ccc(=O)oc6)CC[C@]45O)[C@@]3(C)CC2)[C@H](O)[C@H](O)[C@H]1O,0.0264 µM (active)
6,CN(C)C(=S)SSC(=S)N(C)C,11.8 µM (active)
7,ClC1=C(Cl)C2(Cl)C(CBr)CC1(Cl)C2(Cl)Cl (stereo not given),inactive
8,COc1ccc2c(C(=O)c3ccc(Cl)cc3)c(C)n(CC(=O)O)c2c1,inactive
9,CCCCCCCCC(=O)NCc1ccc(O)c(OC)c1,inactive
10,Cc1ccc([N+](=O)[O-])[c]2c1[O][Hg]2,3.72 µM (active)
11,CCCCCCCCCCCC[N+](C)(C)CCOc1ccccc1,20.9 µM (active)
12,CC[n+]1c(-c2ccccc2)c2cc(N)ccc2c2ccc(N)cc21,inactive
13,COC(=O)C1=CCCN(C)C1,inactive
